# Results: publication PMC9838217, “Structure of SALL4 zinc finger domain reveals link between AT-rich DNA binding and Okihiro syndrome”
# Substitutions are numbered along the chain they refer to.
# Tests used:
# Experiment in all cases: HT-SELEX; high values mean tight binding
# Conditions in all cases: protein: recombinant; vector His6-GST; dsDNA, one strand shown
# SALL4 ZFC4 WT (HT-SELEX) = molecular target: T1, SALL4 ZFC4 WT (HT-SELEX) (Mus musculus, UniProt Q8BX22 870-940)
# T1 sequence: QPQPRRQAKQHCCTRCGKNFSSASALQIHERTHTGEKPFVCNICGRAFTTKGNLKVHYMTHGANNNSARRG
# In short: (§1)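 For each canonical k-mer, binding signal is the read fraction as fold change versus the initial random library. Data came from up to 6 triplicate cycles in which purified recombinant mouse SALL4 zinc finger cluster 4 (residues 870–940, 1 µg) was incubated 10 min at room temperature with library DNA (1.5 µg first cycle, 200 ng later) in 100 µl of 10 mM Tris–HCl pH 7.5, 50 mM NaCl, poly(dI-dC), DTT, followed by Ni2+ bead capture, PCR amplification, MiSeq sequencing and a 6-mer scan.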
# [1] = molecular target: T2, SALL4 ZFC4 R900W (HT-SELEX) (Mus musculus, UniProt Q8BX22 870-940, R900W)
# T2 sequence: T1 sequence with R31W
# In short: as §1
# [2] = molecular target: T3, SALL4 ZFC4 G921D (HT-SELEX) (Mus musculus, UniProt Q8BX22 870-940, G921D)
# T3 sequence: T1 sequence with G52D
# In short: as §1
Sequence,binding signal (SALL4 ZFC4 WT (HT-SELEX)) [fold-change vs cycle 0],binding signal [1] [fold-change vs cycle 0],binding signal [2] [fold-change vs cycle 0]
CTTTGC,0.581 ± 0.0144,0.663 ± 0.0189,0.743 ± 0.024
CAACAG,0.698 ± 0.0379,0.824 ± 0.0446,0.869 ± 0.0293
AGTTGG,0.73 ± 0.0169,0.834 ± 0.0159,0.883 ± 0.0279
AGACCA,0.701 ± 0.0172,0.823 ± 0.0201,0.91 ± 0.0215
CCTCAC,0.47 ± 0.0318,0.561 ± 0.0275,0.658 ± 0.0448
AAATAG,1.7 ± 0.0926,1.74 ± 0.095,1.58 ± 0.0914
GGATAA,1.38 ± 0.0543,1.52 ± 0.0741,1.34 ± 0.114
ATCGTG,0.701 ± 0.0455,0.775 ± 0.0256,0.876 ± 0.0311
CCACAC,0.35 ± 0.0241,0.414 ± 0.0369,0.516 ± 0.0626
GCGATA,0.515 ± 0.0117,0.534 ± 0.0163,0.668 ± 0.0315
TAATTA,4.1 ± 0.33,2.77 ± 0.208,2.33 ± 0.317
AAATTG,1.6 ± 0.125,1.53 ± 0.0609,1.48 ± 0.0586
CCAAAG,0.69 ± 0.0265,0.801 ± 0.0292,0.848 ± 0.0204
AGTCCG,0.333 ± 0.0345,0.404 ± 0.0391,0.533 ± 0.0458
CCTAGC,0.4 ± 0.0405,0.434 ± 0.0293,0.55 ± 0.055
GTGATA,1.42 ± 0.0582,1.47 ± 0.0649,1.39 ± 0.0928
CTATTA,2.26 ± 0.136,2.05 ± 0.132,1.81 ± 0.165
TGGAAA,1.28 ± 0.069,1.27 ± 0.0696,1.23 ± 0.0625
TGTGAA,1.23 ± 0.0362,1.38 ± 0.0419,1.29 ± 0.0621
CCCAAC,0.395 ± 0.0223,0.437 ± 0.0176,0.544 ± 0.0399
AAGGAA,1.46 ± 0.0939,1.66 ± 0.0995,1.49 ± 0.137

Sequence,binding signal (SALL4 ZFC4 WT (HT-SELEX)) [fold-change vs cycle 0],binding signal [1] [fold-change vs cycle 0],binding signal [2] [fold-change vs cycle 0]
GGACCA,0.389 ± 0.0179,0.466 ± 0.011,0.557 ± 0.0733
ACGATA,1.28 ± 0.0502,1.3 ± 0.0452,1.26 ± 0.0543
GGAAAA,1.11 ± 0.0508,1.13 ± 0.0572,1.12 ± 0.0269
ATGACC,0.806 ± 0.0726,0.891 ± 0.0488,0.947 ± 0.065
CGACTA,0.59 ± 0.0236,0.656 ± 0.0311,0.777 ± 0.0234
ACCACG,0.351 ± 0.0168,0.428 ± 0.0163,0.523 ± 0.0453
AGTAAG,1.58 ± 0.0246,1.73 ± 0.024,1.53 ± 0.116
CAGACC,0.367 ± 0.0114,0.461 ± 0.0322,0.553 ± 0.0477
GGACAC,0.362 ± 0.012,0.454 ± 0.013,0.559 ± 0.0612
CGAAAG,0.614 ± 0.0288,0.735 ± 0.037,0.79 ± 0.0572
CATTTC,1.25 ± 0.0444,1.26 ± 0.0656,1.23 ± 0.0622
AATATC,2.49 ± 0.203,1.88 ± 0.0733,1.75 ± 0.14
AGGGAG,0.59 ± 0.0373,0.667 ± 0.0517,0.737 ± 0.0368
GTCTAA,1.16 ± 0.029,1.28 ± 0.0593,1.27 ± 0.0407
ATTCTA,2.06 ± 0.0756,2.07 ± 0.113,1.81 ± 0.213
CAGTCG,0.32 ± 0.0306,0.389 ± 0.0206,0.497 ± 0.0334
ACCCTG,0.474 ± 0.0232,0.563 ± 0.034,0.648 ± 0.0451
CAGTAA,1.35 ± 0.0452,1.48 ± 0.063,1.37 ± 0.109
ACTTGA,1.33 ± 0.0337,1.5 ± 0.0479,1.41 ± 0.0888
CAAGTA,1.28 ± 0.0466,1.42 ± 0.0751,1.34 ± 0.0943
AAGCAG,0.683 ± 0.026,0.821 ± 0.0507,0.85 ± 0.0183
